Test results as given in PubChem BioAssay.
Values joined by “and” are separate entries in the source; they are usually repeats but may differ in a detail not shown here. Identical values can stand only once. Active and inactive are the calls of the source.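 How the source made its calls, unless noted: active means thallium flux through the channel raised or lowered by more than 3 SD from vehicle-only wells, actives on both sides; inactive means the rest.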

What was measured:
[1] = stimulators of nuclear beta-catenin in C2C12, primary screen, imaging, WNT3A-conditioned medium, mouse C2C12, NPC library (AID 1117326; in the data active means nuclear beta-catenin stimulation mostly above about 4.2%, no sharp cut-off; inactive means mostly below about 10%); details: stronger effect = higher value
[2] = stimulators of insulin release from INS-1E, primary screen, cell-based, 5 mM glucose, NPC library (AID 1117329;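 active means compound raises insulin release from rat beta cells at 5 mM glucose, no numeric limit stated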); details: rat INS-1E insulin secretion, at 10 µM, stronger effect = higher value
[3] = growth inhibition of GSK3B-pretreated HCT116 cells – cell-based, CellTiter-Glo, 0.2 to 20 µM (AID 1117336;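 active means compounds lowering colon cancer cell viability after pretreatment blocking the GSK3B kinase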); details: HCT116 viability after GSK3B inhibitor, at 20 µM, stronger effect = higher value
[4] = inhibition of endothelial tube formation, primary screen, imaging, VEGF stimulated, CD31 staining, tube area, NPC library (AID 1117340;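 active means compound that reduces growth-factor-driven endothelial tube area in a mixed cell culture, no cutoff stated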); details: VEGF-stimulated ADSC/ECFC co-culture, at 10 µM, stronger effect = higher value
[5] = glucagon-like peptide 1 release enhancers, primary assay, NCI-H716 cell line, NPC library (AID 1117341;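 active means compound raises GLP1 secretion from the human gut endocrine cells, with no numeric limit stated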); details: NCI-H716 cells, at 10 µM, stronger effect = higher value
[6] = HCT116 colon cancer cell growth inhibition, primary screen, CellTiter-Glo luminescence, NPC library (AID 1117342;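 active means compounds that lower survival of HCT116 colon cancer cells in the luminescence readout, no numeric limit stated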); details: at 20 µM (top of the series)
[7] = CellTiter-Glo luminescent readout of SW480 viability loss, NPC library primary (AID 1117343;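 active means compounds that lower viability of the colon cancer cells in the luminescence readout, with no numeric limit stated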); details: CellTiter-Glo luminescence; at 20 µM (top of the series)
[8] = decreased DLD-1 cellular survival, CellTiter-Glo luminescent readout, NPC compound collection, primary HTS (AID 1117346;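 active means compounds that lower survival of DLD-1 colon cancer cells in the luminescence readout, no cutoff given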); details: DLD-1 viability, CellTiter-Glo luminescence; at 20 µM (top of the series)
[9] = target: 6-phosphogluconate dehydrogenase, decarboxylating (Homo sapiens) (UniProt P52209); test: 6PGD enzyme inhibitors, primary screen, biochemical, human, recombinant enzyme, NADPH absorbance (AID 1159550;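 active means at least 20% inhibition of 6-phosphogluconate dehydrogenase activity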); details: recombinant 6PGD, NADPH absorbance 341 nm; at 10 µM; stronger effect = higher value
Chain of 6-phosphogluconate dehydrogenase, decarboxylating (Homo sapiens) (P52209 whole entry, looked up): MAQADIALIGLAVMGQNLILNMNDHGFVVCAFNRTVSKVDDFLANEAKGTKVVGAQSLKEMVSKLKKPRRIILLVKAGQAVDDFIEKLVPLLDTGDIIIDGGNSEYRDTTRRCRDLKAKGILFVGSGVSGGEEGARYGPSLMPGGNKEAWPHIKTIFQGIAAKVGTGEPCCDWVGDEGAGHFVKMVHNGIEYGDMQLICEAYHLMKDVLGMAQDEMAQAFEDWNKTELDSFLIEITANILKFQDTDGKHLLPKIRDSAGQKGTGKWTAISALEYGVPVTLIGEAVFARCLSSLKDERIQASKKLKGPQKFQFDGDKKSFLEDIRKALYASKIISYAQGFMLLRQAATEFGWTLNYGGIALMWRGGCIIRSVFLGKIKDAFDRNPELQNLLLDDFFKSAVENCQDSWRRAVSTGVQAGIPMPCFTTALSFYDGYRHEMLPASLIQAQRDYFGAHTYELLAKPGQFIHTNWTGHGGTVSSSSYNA

[10] = differential killing of epithelial or mesenchymal cells, primary screen, imaging, PC-3E GFP, TEM4-18 mCherry, co-culture (AID 1345086;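 active means compounds killing one labelled cell type while sparing the other, by normalised counts and ratio limits, not self-fluorescent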;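 on all read-outs here: cells exposed to compound for 72 h before imaging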;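 on red/green cell ratio (normalised): normalised mesenchymal count divided by normalised epithelial count so high means epithelial killing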); details: imaging cell counts, at 1 µM; for red/green cell ratio (normalised): actives lie on both sides, counts scaled to control wells, 1 = unselective
[11] = sensitizers of A549 cells to miR-34 induction, primary screen, imaging, A549 dox-inducible miR-34, nuclei and caspase counts (AID 1347080;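 active means compounds whose cell count with miR-34 switched on is under 0.7 times the count with it off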); details: A549 miR-34 inducible, Hoechst nuclei count, 48 h
[12] = survival rescue of mitochondrial mutant cells in low glucose, primary screen, MELAS cybrids, Rieske KO mouse fibroblasts, CellTiter-Glo (AID 1508586;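 active means mean z-score across replicates of 1.96 or higher in either the MELAS or the Rieske mutant cell line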;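 further: z relative to plate mean and SD of compound and empty wells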)
[13] = target: NAD(+) hydrolase SARM1 (Homo sapiens) (UniProt Q6SZW1); test: SARM1 TIR NADase inhibitors, cell lysate, NAD-Glo luminescence (AID 1508614;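 active means compound whose remaining NAD level is above about 45 nM, limit read from the data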); details: SAM-TIR HEK293T lysate NADase, at 1 µM, stronger effect = higher value
Chain of NAD(+) hydrolase SARM1 (Homo sapiens) (Q6SZW1 whole entry, looked up, the tested form may be a part): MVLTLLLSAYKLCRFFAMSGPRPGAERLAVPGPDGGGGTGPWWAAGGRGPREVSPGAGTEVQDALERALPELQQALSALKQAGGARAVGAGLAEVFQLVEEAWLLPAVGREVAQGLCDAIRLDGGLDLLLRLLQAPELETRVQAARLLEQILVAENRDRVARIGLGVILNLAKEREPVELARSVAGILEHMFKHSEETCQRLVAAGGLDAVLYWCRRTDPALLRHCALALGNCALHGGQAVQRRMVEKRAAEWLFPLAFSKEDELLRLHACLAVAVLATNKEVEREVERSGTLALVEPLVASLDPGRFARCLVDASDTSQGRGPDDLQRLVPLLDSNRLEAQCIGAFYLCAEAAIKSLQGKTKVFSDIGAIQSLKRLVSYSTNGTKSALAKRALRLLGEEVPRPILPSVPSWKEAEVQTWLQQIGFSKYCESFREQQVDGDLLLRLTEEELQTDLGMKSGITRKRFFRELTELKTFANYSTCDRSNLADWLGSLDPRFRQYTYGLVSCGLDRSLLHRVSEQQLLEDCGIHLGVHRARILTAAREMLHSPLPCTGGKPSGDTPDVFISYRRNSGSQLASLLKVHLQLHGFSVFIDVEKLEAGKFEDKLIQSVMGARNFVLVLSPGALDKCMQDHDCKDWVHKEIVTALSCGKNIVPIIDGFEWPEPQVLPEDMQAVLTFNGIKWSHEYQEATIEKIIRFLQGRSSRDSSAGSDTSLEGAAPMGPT

[14] = target: Mitogen-activated protein kinase 7 (Homo sapiens) (UniProt Q13164); test: ERK5 transactivation activators in reporter cells, primary screen, cell-based, HTS (AID 1508626;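 active means luciferase signal above three times the same-plate solvent-only control wells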;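 further: luciferase driven by Gal4-ERK5 fusion binding five Gal4 sites before minimal TATA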); details: HeLa Gal4-ERK5 transactivation, 18 h, at 5 µM, stronger effect = higher value
Chain of Mitogen-activated protein kinase 7 (Homo sapiens) (Q13164 whole entry, looked up, the tested form may be a part): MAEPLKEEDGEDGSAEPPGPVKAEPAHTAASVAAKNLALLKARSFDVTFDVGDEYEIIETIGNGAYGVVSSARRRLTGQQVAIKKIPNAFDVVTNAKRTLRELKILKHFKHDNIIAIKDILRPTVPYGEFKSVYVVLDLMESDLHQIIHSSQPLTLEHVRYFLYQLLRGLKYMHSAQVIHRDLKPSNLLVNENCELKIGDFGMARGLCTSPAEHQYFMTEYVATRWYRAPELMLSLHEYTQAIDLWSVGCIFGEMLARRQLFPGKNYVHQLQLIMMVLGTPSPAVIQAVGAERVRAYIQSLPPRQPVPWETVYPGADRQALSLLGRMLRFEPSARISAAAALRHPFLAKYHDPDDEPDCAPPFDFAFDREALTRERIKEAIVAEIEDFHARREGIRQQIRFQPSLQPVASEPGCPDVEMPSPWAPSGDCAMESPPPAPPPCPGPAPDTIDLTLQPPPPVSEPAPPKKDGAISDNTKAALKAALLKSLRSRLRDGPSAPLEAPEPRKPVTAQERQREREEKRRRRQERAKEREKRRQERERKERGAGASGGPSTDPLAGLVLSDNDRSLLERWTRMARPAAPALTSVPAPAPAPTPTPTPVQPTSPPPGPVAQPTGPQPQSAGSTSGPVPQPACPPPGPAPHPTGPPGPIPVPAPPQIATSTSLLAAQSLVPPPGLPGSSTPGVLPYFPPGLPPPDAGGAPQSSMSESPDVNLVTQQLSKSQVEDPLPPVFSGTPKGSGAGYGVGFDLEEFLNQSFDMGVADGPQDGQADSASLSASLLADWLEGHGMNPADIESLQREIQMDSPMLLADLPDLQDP

F380Y = test: modulators of BK channel variants, profiling panel, selectivity assay, cell-based, U2OS BacMam, thallium flux, beta subunits (AID 1259406); details: at 30 µM;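 further: initial slope of Thallos dye fluorescence rise after thallium is added; log ratio against the mean of 0.3% DMSO vehicle wells on the same plate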
F380Y/beta2Delta = test: as above; details: at 30 µM
[15] = target: Calcium-activated potassium channel subunit alpha-1 (Homo sapiens) + Leucine-rich repeat-containing protein 26 (Homo sapiens) (UniProt Q12791+Q2I0M4); test: as above; details: F380Y/Slo1WT/gamma1, at 30 µM
Chain of Calcium-activated potassium channel subunit alpha-1 (Homo sapiens) + Leucine-rich repeat-containing protein 26 (Homo sapiens) (Q2I0M4 whole entry, looked up, one chain of several): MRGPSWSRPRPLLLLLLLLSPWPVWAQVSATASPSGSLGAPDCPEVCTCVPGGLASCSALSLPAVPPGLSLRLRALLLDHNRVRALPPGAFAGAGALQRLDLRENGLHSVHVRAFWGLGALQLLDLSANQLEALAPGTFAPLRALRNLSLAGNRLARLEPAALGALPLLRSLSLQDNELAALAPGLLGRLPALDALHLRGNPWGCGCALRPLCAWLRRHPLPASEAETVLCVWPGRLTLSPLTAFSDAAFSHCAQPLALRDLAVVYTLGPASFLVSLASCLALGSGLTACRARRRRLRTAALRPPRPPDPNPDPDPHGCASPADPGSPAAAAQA

R275C = test: as above; details: at 30 µM
R275C/beta1 = test: as above; details: at 30 µM
R275C/beta2Delta = test: as above; details: at 30 µM
[16] = measured here: epithelial PC-3E GFP cell survival
[17] = measured here: mesenchymal TEM4-18 mCherry cell survival
[18] = MELAS cybrid survival, CellTiter-Glo 48 h, stronger effect = higher value
[19] = Rieske KO mouse fibroblast survival, CellTiter-Glo 72 h

NS(=O)(=O)c1cc2c(cc1C(F)(F)F)NCNS2(=O)=O
nuclear beta-catenin stimulation ([1]; at 10 µM): -1% (inactive) | nuclear beta-catenin stimulation ([1]; stimulation, at 2 µM): 1% | insulin secretion stimulation [2]: -0.5% (inactive) | viability decrease [3]: -8.5% (inactive) | tube area decrease [4]: -8.6% (inactive) | GLP1 secretion stimulation [5]: 0.4% (inactive) | inhibition of viability [6]: -2% (inactive) | viability decrease (inhibition) [7]: 10.4% (inactive) | viability decrease (inhibition) [8]: -13.4% (inactive) | inhibition [9]: -4.61% (inactive) | red/green cell ratio (normalised) [10]: 1.07 (inactive) | normalised cell number [10, 16]: 0.95 | normalised cell number [10, 17]: 1.02 | fold change ([11]; stronger effect = lower value, cell number ratio, induced over uninduced): 0.934 (inactive) and 0.925 (inactive) and 0.803 (inactive) | fold change ([11]; measured here: relative caspase fold change +Dox/-Dox): 2.9 and 1.27 and 0.875 | cell count ([11]; measured here: total cells with miR-34 induction, stronger effect = lower value): 10100 and 9100 and 10600 | cell count ([11]; measured here: total cells without miR-34 induction): 10900 and 9840 and 13200 | z-score [12, 18]: 0.119 (inactive) | z-score [12, 19]: 0.185 | remaining NAD [13]: 10 nM (inactive) | luciferase signal [14]: 40 AU (inactive) | log fold change Tl+ flux (F380Y): -0.0227 (inactive) | log fold change Tl+ flux (F380Y/beta2Delta): 0.0255 (inactive) | log fold change Tl+ flux [15]: -0.0239 (inactive) | log fold change Tl+ flux (R275C): -0.0328 (inactive) | log fold change Tl+ flux (R275C/beta1): -0.0725 (inactive) | log fold change Tl+ flux (R275C/beta2Delta): 0.0545 (inactive)

CC(N=C(NC#N)Nc1ccncc1)C(C)(C)C (stereo not drawn)
nuclear beta-catenin stimulation ([1]; at 10 µM): -0.6% (inactive) | nuclear beta-catenin stimulation ([1]; stimulation, at 2 µM): -1.6% | insulin secretion stimulation [2]: 2.1% (inactive) | viability decrease [3]: -8.9% (inactive) | tube area decrease [4]: -9.6% (inactive) | GLP1 secretion stimulation [5]: -3.6% (inactive) | inhibition of viability [6]: 12.1% (inactive) | viability decrease (inhibition) [7]: -10.1% (inactive) | viability decrease (inhibition) [8]: 5.8% (inactive) | inhibition [9]: -10.6% (inactive) | red/green cell ratio (normalised) [10]: 1.42 (inactive) | normalised cell number [10, 16]: 1.21 | normalised cell number [10, 17]: 1.72 | z-score [12, 18]: 0.121 (inactive) and 0.328 (inactive) | z-score [12, 19]: -0.266 and 0.371 | remaining NAD [13]: 10 nM (inactive) | luciferase signal [14]: 64 AU (inactive) | log fold change Tl+ flux (F380Y): -0.0323 (inactive) | log fold change Tl+ flux (F380Y/beta2Delta): 0.0089 (inactive) | log fold change Tl+ flux [15]: -0.0269 (inactive) | log fold change Tl+ flux (R275C): 0.000868 (inactive) | log fold change Tl+ flux (R275C/beta1): 0.00651 (inactive) | log fold change Tl+ flux (R275C/beta2Delta): -0.00406 (inactive)

CCN(CC)CCNC(=O)c1ccc(N)cc1
nuclear beta-catenin stimulation ([1]; at 10 µM): 1.2% (inactive) | nuclear beta-catenin stimulation ([1]; stimulation, at 2 µM): 2.4% | insulin secretion stimulation [2]: 1.1% (inactive) | viability decrease [3]: 1.4% (inactive) | tube area decrease [4]: 8.7% (inactive) | GLP1 secretion stimulation [5]: 2.8% (inactive) | inhibition of viability [6]: 15.3% (inactive) | viability decrease (inhibition) [7]: -11.5% (inactive) | viability decrease (inhibition) [8]: -4.7% (inactive) | inhibition [9]: 13.2% (inactive) | red/green cell ratio (normalised) [10]: 0.9 (inactive) | normalised cell number [10, 16]: 0.66 | normalised cell number [10, 17]: 0.59 | z-score [12, 18]: -0.241 (inactive) and -0.159 (inactive) and 0.703 (inactive) | z-score [12, 19]: -0.144 and -0.31 and 0.675 | remaining NAD [13]: 10 nM (inactive) | luciferase signal [14]: 56 AU (inactive) | log fold change Tl+ flux (F380Y): -0.0589 (inactive) | log fold change Tl+ flux (F380Y/beta2Delta): 0.0202 (inactive) | log fold change Tl+ flux [15]: 0.0259 (inactive) | log fold change Tl+ flux (R275C): 0.0572 (inactive) | log fold change Tl+ flux (R275C/beta1): -0.0679 (inactive) | log fold change Tl+ flux (R275C/beta2Delta): -0.0122 (inactive)
